Sampled rows, rich in hits. Any-hit rate of the full collection: about 7.8%.
HCV inh: HCV inhibition | Huh7.5.1 HCVcc-Cre infection, luciferase reporter, 44 h | Potency, µM (series often up to 41.8 µM), for inactives: at the top dose activity change, negative = inhibition, hits mostly inhibitors | 340,000 tested, 3.4% active | AID 651820; active = well fitted inhibition curve with a large enough effect; inconclusive = small, poorly fitted or top-dose-only effect, or another doubt; inactive = no such curve, though single readings can be large or run the other way; note: potency is the fitted concentration of half-maximal effect
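After 44 h co-culture of compound, cells and HCVcc-Cre (~0.5 moi), substrate is added for 15 min at room temperature and luciferase measured over 15 sec. Cells were seeded at 1,000/well and pre-cultured 4 h.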
Lassa entry inh: inhibitors of Lassa virus binding or cell entry; 300,000 tested, 1.2% active; Lassa virus pseudotype entry inhibition, cell reporter; Potency, µM (titrated, usually from 37.9 µM), inactives show at the top dose activity change, negative = inhibition, hits mostly inhibitors; AID 540256; calls by dose curve; tested in HEK293 cells; note: potency is the fitted concentration of half-maximal effect; nearly all actives have a fitted effect of over 50% in size
MARV entry inh: inhibitors of Marburg virus binding or cell entry | Potency, µM (top dose mostly 37.8 µM), without a hit: at the highest dose activity change, negative = inhibition, hits mostly inhibitors | AID 540276 | 300,000 tested, 1.8% active | Marburg virus pseudotyped entry inhibition, cell reporter; calls by dose curve; tested in HEK293 cells; note: potency is the fitted concentration of half-maximal effect
HCMV antiviral: blocks human cytomegalovirus replication; AID 1259415; activity change, negative = inhibition, % at 57.5 µM; HFF cells, HCMV-luciferase reporter, 72 h; active compounds read low; 410,000 tested, 4.5% active; in the data active = activity change below about -60%; inconclusive = no clear call, values can overlap the other calls; inactive = above about -39%
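After 16 h attachment at 37C, HFF cells received test compound and HCMV-luciferase (1 PFU/cell); reporter luminescence read 72 h later, data normalized against buffer-only and known inhibitor Salinomycin.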
Vaccinia Venus: vaccinia inhibition (Venus reporter) | Vaccinia virus Venus reporter expression, fluorescence | Potency, µM (doses to about 36.5 µM), for inactives: at the highest dose activity change, negative = inhibition, actives largely listed as inhibitors | AID 720580 | 330,000 tested, 0.46% active; calls by dose curve; tested in A549 cells; note: potency is the fitted concentration of half-maximal effect; nearly all actives have a fitted effect of over 30% in size
Vaccinia mCherry: vaccinia inhibition (mCherry reporter). Vaccinia virus mCherry reporter infection, fluorescence. Potency, µM (highest dose often 36.5 µM), for inactives: at the highest dose activity change, negative = inhibition, most hits filed as inhibitors. 310,000 tested, 0.63% active. AID 720579; calls by dose curve; tested in A549 cells; note: potency is the fitted concentration of half-maximal effect; nearly all actives have a fitted effect of over 35% in size
Starred values were filed as active, the others as inactive; ! = not active in a repeat; [ ] = another dose, or the depositor's remark. % is set by controls: 0 for no effect and ±100 for the full control effect.

How did CCC1CCc2c(sc(NC(=O)c3ccco3)c2C(N)=O)C1 (stereo not drawn) do in these assays?
HCV inh: 3.98µM*; Lassa entry inh: inconclusive; MARV entry inh: -1.5%; HCMV antiviral: 80.1

What do the screens show for `COc1cccc(CCNC(=O)c2ccc(OC)c(OC3CCN(C(C)C)CC3)c2)c1`?
HCV inh: -13.7%; HCMV antiviral: 7.1

What do the screens show for `O=C1NC(=NCc2ccccc2)S/C1=C/c1ccc(O)cc1`?
HCV inh: inconclusive; Lassa entry inh: inconclusive; MARV entry inh: inconclusive; HCMV antiviral: -62.3*; Vaccinia Venus: inconclusive; Vaccinia mCherry: inconclusive

What do the screens show for `O=C(Nc1ccccc1)Nc1ccc(Br)c(Cl)c1`?
HCV inh: 12.6µM*; Lassa entry inh: -30.0%; MARV entry inh: -33.6%; HCMV antiviral: -98.3*; Vaccinia Venus: inconclusive; Vaccinia mCherry: inconclusive

How did CCOC(=O)C1(CCOc2ccccc2)CCN(Cc2ccc(OCC)c(CO)c2)CC1 do in these assays?
HCV inh: 14.1µM*; HCMV antiviral: -19.7

What do the screens show for `Cc1ccc(CSC(Nc2ccc(F)cc2)=C(C#N)C#N)cc1`?
HCV inh: 8.91µM*; Lassa entry inh: 13µM*; MARV entry inh: inconclusive; HCMV antiviral: -100.1*; Vaccinia Venus: inconclusive; Vaccinia mCherry: -13.1%

Results for CCN(CCN(C)C)C(=O)C1CCN(S(=O)(=O)c2c(C)noc2/C=C/c2ccccc2F)CC1 ?
HCV inh: inconclusive; Lassa entry inh: inconclusive; HCMV antiviral: -99.4*!; Vaccinia Venus: inconclusive; Vaccinia mCherry: inactive

How did COc1cc(Cl)c(CC(=O)NO)cc1OC do in these assays?
Vaccinia Venus: -14.6%; Vaccinia mCherry: inactive

What do the screens show for `Cc1ccc(NC(=O)CSC2=C(C#N)C(c3ccc4c(c3)OCO4)CC(=O)N2)cc1C` (stereo not drawn)?
HCV inh: inconclusive; Lassa entry inh: 4.4%; MARV entry inh: -6.3%; HCMV antiviral: inconclusive

What do the screens show for `C#CC[N+](C)(C)CCCCCCCC`?
HCV inh: -17.0%; Lassa entry inh: 2.8%; MARV entry inh: -9.4%; HCMV antiviral: -76.9*

What do the screens show for `CCOC(=O)c1c(NC(C)=O)sc2c1CCCNC2=O`?
HCV inh: -16.5%; Lassa entry inh: -4.1%; MARV entry inh: inconclusive; HCMV antiviral: 30.1; Vaccinia Venus: -13.0%

How did COc1ccc(N2CC(O)(c3ccc(OC(F)F)cc3)[N+]3=C2CCCC3)cc1 (stereo not drawn) do in these assays?
HCV inh: 6.4%; Lassa entry inh: 2.7%; MARV entry inh: inconclusive; HCMV antiviral: -33.0; Vaccinia Venus: -0.6%; Vaccinia mCherry: -14.9%

Results for CN(C)S(=O)(=O)c1ccc(/C(O)=C2/C(=O)C(=O)N(Cc3cccnc3)C2c2ccncc2)cc1 (stereo not drawn) ?
HCV inh: 7.1%; Lassa entry inh: 5.1%; MARV entry inh: 0.8%; HCMV antiviral: -11.2

How did Cc1nc(C)c(C(=O)N2CCc3c(cnc(C)c3CNC(=O)c3cncs3)C2)s1 do in these assays?
Vaccinia Venus: -4.7%; Vaccinia mCherry: -3.8%

What do the screens show for `CCCc1cc(=O)n2[nH]c(NC(=O)c3ccc(C(C)(C)C)cc3)nc2n1`?
Lassa entry inh: 19.3%[46.1 µM]; MARV entry inh: -3.9%[46.1 µM]; HCMV antiviral: -0.1; Vaccinia Venus: 4.7%; Vaccinia mCherry: 1.2%

What do the screens show for `Cn1c(NCc2cccnc2)nc2cc(-c3cccc(C(=O)NCCO)c3)sc2c1=O`?
HCMV antiviral: 1.5; Vaccinia Venus: -4.4%; Vaccinia mCherry: 6.0%

How did COc1ccccc1-c1c(C)nn2c(N3CCN(c4cccc(Cl)c4)CC3)cc(C)nc12 do in these assays?
Lassa entry inh: inconclusive; HCMV antiviral: -3.6; Vaccinia Venus: -15.0%; Vaccinia mCherry: -9.2%

How did CC1CCN(CC(O)COCCC23CC4CC(CC(C4)C2)C3)CC1 (stereo not drawn) do in these assays?
HCV inh: 35.5µM*; Lassa entry inh: inconclusive; MARV entry inh: 6.51µM*; HCMV antiviral: -74.6*; Vaccinia Venus: -27.8%; Vaccinia mCherry: inconclusive

Results for O=C(COC(=O)CCc1c[nH]c2ccccc12)Nc1ccccc1C(F)(F)F ?
HCV inh: -18.3%; HCMV antiviral: -94.4*

How did CCCCNc1c(-c2ccc(OC)c(SC3CCCCC3)c2)nc2cc(C)ccn12 do in these assays?
HCV inh: 3.98µM*; HCMV antiviral: -18.9; Vaccinia Venus: inconclusive; Vaccinia mCherry: -49.4%

What do the screens show for `Cc1cc(C)cc(OCC(=O)N2CCC(c3nc4ccccc4o3)CC2)c1`?
Lassa entry inh: 4.2%[46.1 µM]; MARV entry inh: -2.9%[46.1 µM]; HCMV antiviral: 76.2; Vaccinia Venus: -9.9%; Vaccinia mCherry: 2.0%

Results for Cc1ccc(C)c(NC(=O)c2nc(-c3ccccc3)n(-c3ccccc3)n2)c1 ?
HCV inh: 13.8%; Lassa entry inh: -29.6%; MARV entry inh: -26.1%; HCMV antiviral: -22.4

What do the screens show for `Cc1cc(=O)n(-c2ccccc2)n1C`?
HCV inh: -0.7%; HCMV antiviral: 8.8; Vaccinia Venus: inconclusive; Vaccinia mCherry: 5.01µM*!

How did COc1ccc(-c2ccc(C#N)c(SCC(=O)Nc3sc4c(c3C#N)CCC4)n2)cc1OC do in these assays?
HCV inh: inconclusive; Lassa entry inh: 14.6µM*; MARV entry inh: inconclusive; HCMV antiviral: -87.9*

What do the screens show for `Cc1cc(Oc2ccc(C)c(Cl)c2)nc(SCC(=O)c2ccccc2)n1`?
HCV inh: inconclusive; Lassa entry inh: inconclusive; MARV entry inh: inconclusive; HCMV antiviral: -73.6*; Vaccinia Venus: -15.7%; Vaccinia mCherry: -21.3%

How did Cc1ccccc1NS(=O)(=O)c1ccc(C(=O)NCC(c2ccccc2)N(C)C)cc1 (stereo not drawn) do in these assays?
HCV inh: -21.5%; Lassa entry inh: -1.2%; MARV entry inh: 11.2µM*; HCMV antiviral: -13.7; Vaccinia Venus: -17.5%; Vaccinia mCherry: -4.6%

What do the screens show for `CCC(=O)N1CCc2cc(S(=O)(=O)CCC(=O)N3CCN(c4ccccc4Cl)CC3)ccc21`?
Lassa entry inh: 4.2%[46.1 µM]; MARV entry inh: 3.3%[46.1 µM]; HCMV antiviral: 14.0; Vaccinia Venus: -3.8%; Vaccinia mCherry: -9.5%

What do the screens show for `Cc1ccccc1-c1nc(CN2CCC(C(=O)NCCc3ccccc3)CC2)c(C)o1`?
Lassa entry inh: -23.1%[46.1 µM]; MARV entry inh: 20.5%[46.1 µM]; HCMV antiviral: 13.7; Vaccinia Venus: -7.1%; Vaccinia mCherry: -14.3%

What do the screens show for `Clc1ccc(/C=C\c2nccc3c2[nH]c2ccccc23)cc1`?
HCV inh: inconclusive; MARV entry inh: -15.6%[46.1 µM]; HCMV antiviral: 22.6; Vaccinia Venus: -25.2%; Vaccinia mCherry: inconclusive

Assay outcomes (PubChem)
